Assay results published in PubChem BioAssay AID624330 (Southern Research Specialized Biocontainment Screening …, 2012).
Out of some 340,000 compounds screened, about 2,100 (0.62%) were called active.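 Rule for the calls: active = first-screen hits whose inhibition reached a set limit at any dose in the follow-up dose series; inconclusive = inhibition above the set first-screen limit but never retested; inactive = the rest.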 The list is a sample of the results. Measured potencies and affinities stand elsewhere.

Biological target: Rac GTPase-activating protein 1 (Homo sapiens) (UniProt Q9H0H5)
Sequence (Q9H0H5 whole entry, looked up): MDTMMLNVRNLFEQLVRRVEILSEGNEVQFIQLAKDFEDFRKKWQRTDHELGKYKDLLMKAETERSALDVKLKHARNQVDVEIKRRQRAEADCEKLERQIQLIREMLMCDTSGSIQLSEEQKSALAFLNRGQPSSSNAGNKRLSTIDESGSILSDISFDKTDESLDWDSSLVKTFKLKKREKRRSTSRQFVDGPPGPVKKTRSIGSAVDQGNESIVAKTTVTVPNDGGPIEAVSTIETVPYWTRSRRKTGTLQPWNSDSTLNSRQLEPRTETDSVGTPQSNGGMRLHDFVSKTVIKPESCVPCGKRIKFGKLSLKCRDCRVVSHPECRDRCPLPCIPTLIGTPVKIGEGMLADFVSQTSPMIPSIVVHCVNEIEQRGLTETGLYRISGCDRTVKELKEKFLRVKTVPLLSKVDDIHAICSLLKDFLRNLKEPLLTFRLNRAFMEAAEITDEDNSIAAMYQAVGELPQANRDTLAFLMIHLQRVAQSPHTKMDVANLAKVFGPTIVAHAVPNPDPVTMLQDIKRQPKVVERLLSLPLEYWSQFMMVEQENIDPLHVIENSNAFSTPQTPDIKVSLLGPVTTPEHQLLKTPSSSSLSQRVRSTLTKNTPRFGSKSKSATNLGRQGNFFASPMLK
Assay: MgcRacGAP GTPase-activating activity inhibitors, confirmation, biochemical, ADP Hunter fluorescence, primary and confirmatory (AID 624330);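 note: fluorescence reports GDP produced by GAP-driven GTP hydrolysis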
Details: MgcRacGAP-stimulated Rac1 GTP hydrolysis, at 30 µM, hits give high values, GST-tagged Rac1 F28L mutant substrate

inhibition, inactive:
CCOC(=O)C1(C)C=C(Nc2ccc(C)cc2)C(=O)N1c1ccc(C)cc1 (stereo unspecified) 1.9%
CCOC(=O)C1(C)C=C(Nc2ccc(NC(C)=O)cc2)C(=O)N1c1ccc(NC(C)=O)cc1 (stereo unspecified) 4.87%
CC(C)N1C(=O)c2ccccc2C1C(=O)NCCc1ccccc1 (stereo unspecified) 3.65%
COCC(=O)N(Cc1cc2cccc(C)c2[nH]c1=O)c1ccccc1 2.29%
CCOc1ccc(OCCC(=O)OCC(=O)c2c(N)n(CC(C)C)c(=O)n(C)c2=O)cc1 15%
O=C(O)C1Nc2c(Cl)cc(Cl)c(Cl)c2C2C=CCC12 (stereo unspecified) 17.2%
Cc1cc(C)c2c(c1)NC(c1cc3c(cc1Br)OCO3)C1CC=CC21 (stereo unspecified) -0.13%
CC1Cc2cc(S(=O)(=O)N3CCC(C(=O)N(C)Cc4ccccc4)CC3)ccc2N1C(=O)C1CC1 (stereo unspecified) 8.31%
Fc1ccc(-n2cc(CNCCc3ccncc3)c(-c3ccccc3Cl)n2)cc1 1.7%
CCOc1ccc(OCC(=O)Nc2cc(Cl)ccc2-n2cncn2)cc1 20.4%
CCN(C(=O)COC(=O)CCCc1c[nH]c2ccccc12)c1c(N)n(Cc2ccccc2)c(=O)[nH]c1=O -4.19%
O=c1oc2ccc(Cl)cc2nc1/C=C(\O)c1ccco1 25%
Cc1ccc2oc(=O)c(/C=C(\O)c3cccs3)nc2c1 15.8%
O=c1oc2ccc(Cl)cc2nc1/C=C(\O)c1cccs1 19.2%
Cc1ccc2oc(=O)c(/C=C(\O)c3ccco3)nc2c1 18.2%
CN(CCO)c1cc(NCCCN2CCC(Cc3ccccc3)CC2)c2nonc2c1[N+](=O)[O-] 4.68%
O=C(Nc1ccncc1)c1ccc(Cl)c(Cl)c1 4.24%
O=C(Nc1ccc(NC(=O)c2ccc(Cl)cc2Cl)cc1)c1ccc2c(c1)OCO2 5.16%
Cc1ccc(NC(=O)c2ccc(-n3cccn3)c([N+](=O)[O-])c2)cc1 6.01%
Cc1ccc(C(=O)Nc2ccncc2)cc1[N+](=O)[O-] 10.1%
COc1ccc(N(C(=O)/C=C/c2ccccc2)C2=CC3CCC(C2)N3C)cc1 (stereo unspecified) 1.64%
COc1cc2[nH]c(C(=O)N3CCC(Cc4ccccc4)CC3)cc2c(OC)c1OC 4.96%
Cc1ccc(-n2nc(C)c3c2OC(N)=C(C#N)C3c2ccc(F)cc2)cc1 (stereo unspecified) 6.17%
Cc1c(C(=O)N/N=C/c2cccs2)nc2ccccn12 4.8%
Cc1cc(N)ccc1NC(=O)c1ccccc1 6.01%
CC(C)(C)N1C(=O)c2ccc(C(=O)Nc3ccc(C(=O)O)cc3)cc2C1=O 1.96%
CC(C)CN1C(=O)c2ccc(C(=O)Nc3ccc(O)cc3C(=O)O)cc2C1=O 15.1%
Cc1ccc(C(=O)Nc2ccc(O)cc2C(=O)O)cc1 14.9%
CC(C)(C)N1C(=O)c2ccc(C(=O)Nc3cc(C(=O)O)cc(C(=O)O)c3)cc2C1=O 13.1%
CCN1C(=O)c2ccc(C(=O)Nc3c(C)cc(C)cc3C)cc2C1=O -2.89%
Cc1ccc(N2C(=O)c3ccc(C(=O)N4CCOCC4)cc3C2=O)cc1C -11.3%
O=C(COC(=O)c1ccc(O)cc1O)c1ccc(Cl)cc1 2.91%
CCCOP(=O)(c1ccc(N(C)C)cc1)C(O)c1ccccc1OC (stereo unspecified) 4.57%
Nc1ccc2c(c1)C(=O)c1ccc(N)cc1-2 22.8%
Nc1cc2c(cc1Cl)-c1ccc(Cl)cc1C2=O 3.85%
Nc1ccc2c(c1)C(=O)c1ccccc1-2 18.2%
Nc1ccc2c(c1)C(=O)c1cc(Cl)c(Cl)cc1-2 7.4%
CCOC(=O)C1CCN(CCC(=O)Nc2ccccc2)CC1 12.6%
Cc1cccc(NC(=S)NCc2cccs2)c1 9.05%
COc1cc(C(=O)N[C@@H](Cc2c[nH]c3ccccc23)C(=O)O)cc(OC)c1OC 1.53%
O=C(/C=C/c1ccc(F)cc1)NC(Cc1c[nH]c2ccccc12)C(=O)O (stereo unspecified) -4.83%
Cc1nn(-c2ccccc2)c(NC(=O)c2cccs2)c(-c2ccccc2)c1=O 0.27%
Cc1cccc(NC(=O)N2CCCCCC2)c1 4.32%
CCc1cc2c(SCc3ccc(C(=O)OC)o3)ncnc2s1 7.63%
CCOc1cc(/C=C2\SC(=S)N(Nc3ccccc3)C2=O)ccc1O 11.1%
O=C1/C(=C\c2ccc(O)cc2)SC(=S)N1Cc1ccccc1 10.6%
COc1cc(/C=C2\SC(=S)N(Nc3ccccc3)C2=O)cc(OC)c1OC 11.2%
COc1cccc(/C=C2\SC(=S)N(NC(=O)c3ccncc3)C2=O)c1 15.5%
O=C(NN1C(=O)/C(=C/c2cccs2)SC1=S)c1ccncc1 8.88%
CC(=O)NN1C(=O)/C(=C\c2ccc(C)cc2)SC1=S 9.68%
CC(=O)NN1C(=O)/C(=C\c2ccc(Cl)cc2)SC1=S 7.77%
O=C1/C(=C\c2ccc(O)cc2)SC(=S)N1c1cccnc1 2.66%
N/C(=N\OC(=O)Cc1ccc(-c2ccccc2)cc1)c1cccnc1 5.49%
CCNC(=S)N1C2CCC1CC(NC(=O)NC1CCCCC1)C2 (stereo unspecified) 1.32%
c1ccc(-n2ncc3c(N4CCN(CCOc5cccc6ccccc56)CC4)ncnc32)cc1 -0.49%
CCCCOC(=O)c1cc(Cl)c(O)c(OC)c1 13.4%
CC(NC(=O)c1ccc(F)cc1)c1ccc(F)cc1 (stereo unspecified) 4.7%
O=C(Nc1ccccc1)C(Cc1ccccc1)c1ccccc1 (stereo unspecified) -2.68%
CCOc1ccc(N2CC(C(=O)Nc3cc(OCC)c(N4CCOCC4)cc3OCC)CC2=O)cc1 (stereo unspecified) 2.59%
CCN1CCN(C(=O)C2(NC(=O)Nc3ccccc3Cl)CCCCC2)CC1 2.74%
O=c1ccc(-c2ccccc2)no1 1.17%
